High-throughput results (PubChem BioAssay)
Shown is part of a subset that was picked to be rich in hits.
ARNT-TACC3 inh: disruptors of ARNT/TACC3 protein interaction, primary screen, biochemical, AlphaScreen, single concentration | Transforming acidic coiled-coil-containing protein 3 (Homo sapiens), Q9Y6A5 | AlphaScreen His-ARNT PAS-B/GST-TACC3 binding, luminescence; TACC3 fragment carries E629A point mutation | inhibition, % at 9.99 µM | actives 0.66% (n = 390,000) | AID 623870, 2012;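 active means mean inhibition of replicates at least 50% and at least half of replicates each reaching 50%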;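 further: 0% = complete ARNT plus TACC3 wells and 100% = ARNT alone without TACC3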
NRP1-CendR mod: modulators of CendR peptide binding to NRP-1, primary screen, biochemical, fluorescence polarization, uHTS; Neuropilin-1 (Homo sapiens), O14786; FAM-RPARPAR peptide binding to NRP-1; inhibition, % at 25 µM; actives 0.85% (n = 360,000);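 active means inhibition or corrected inhibition above about 18%, plus a signal ratio from 0.5 to 1.5, limit read from the data, passing the limit was not always enough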
ERp5 block: inhibitors of ERp5-driven insulin aggregation, primary screen, biochemical, turbidity, absorbance 650 nm, single point. Protein disulfide-isomerase A6 (Homo sapiens), Q15084. 90 min. inhibition, % at 9.99 µM. actives 0.05% (n = 350,000). AID 651711, 2012;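 active means mean replicate inhibition above about 25%, with every replicate also reaching it, limit read from the data, passing the limit was not always enough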
PglD inh: C. jejuni PglD acetyltransferase inhibitors, primary screen, biochemical, DTNB colorimetric, single point | actives 0.098% (n = 360,000) | inhibition, % at 12.5 µM | purified PglD enzyme, DTNB colorimetric CoA detection | UDP-N-acetylbacillosamine N-acetyltransferase PglD (Campylobacter jejuni); in the data active means inhibition above about 16%, passing the limit was not always enough
PDI turbidity: inhibitors of human PDI, primary screen, biochemical, turbidity, single point, plate reader | Protein disulfide-isomerase (Homo sapiens), P07237 | inhibition, % at 10 µM | actives 0.052% (n = 350,000) | AID 588391, 2011 | PDI insulin aggregation turbidity, A650, 90 min;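 active means mean inhibition across replicates of 30% or more, whatever share of single replicates reach that level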
ALR H2O2 inh: inhibitors of human ALR sulfhydryl oxidase, primary screen, biochemical, H2O2 detection, HRP-luminol luminescence, single point | FAD-linked sulfhydryl oxidase ALR (Homo sapiens), P55789 | purified ALR, DTT oxidation | inhibition, % (test concentration not listed) | actives 3.8% (n = 290,000);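 active means mean replicate inhibition above about 79%, with every replicate also reaching it, limit read from the data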
Target sequence (P55789 whole entry, looked up): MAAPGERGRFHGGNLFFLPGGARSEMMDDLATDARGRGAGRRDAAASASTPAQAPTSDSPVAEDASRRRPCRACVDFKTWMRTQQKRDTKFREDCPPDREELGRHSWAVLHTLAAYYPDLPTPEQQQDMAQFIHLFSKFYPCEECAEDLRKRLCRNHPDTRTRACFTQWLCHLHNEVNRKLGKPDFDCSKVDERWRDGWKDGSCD
Numbers without * were called inactive; nt = not tested or not shown.

SMILES | ARNT-TACC3 inh | NRP1-CendR mod | ERp5 block | PglD inh | PDI turbidity | ALR H2O2 inh
CN=C1S/C(=C\c2ccc(O)c(OC)c2)C(=O)N1C | nt | -12 | 1 | -6 | 1 | 75
CCOC(=O)c1cnc(-c2ccccc2)nc1Oc1ccccc1 | -6 | -17 | nt | -2 | 8 | 3
CO[C@H]1CN(C)C(=O)c2cc(NC(=O)C3CCCCC3)ccc2OC[C@@H](C)N(Cc2nccs2)C[C@H]1C | -3 | nt | 3 | -2 | nt | nt
COC(=O)C1N2C(=O)[C@@H](NC(=O)COc3ccccc3)[C@H]2SC1(C)C (stereo partly specified) | -3 | 31* | 8 | -2 | -2 | 6
O=C(Cn1ccc([N+](=O)[O-])n1)N1CCc2ccccc21 | -6 | 1 | 6 | 1 | -6 | -3
O=C(CSCc1ccccc1)Nc1cccc(C(=O)Nc2ccccc2C(=O)O)c1 | -4 | -26 | nt | 1 | 1 | 98*
O=C(O)c1ccc(NC(=S)Nc2ccccc2)cc1 | -1 | -2 | 2 | -4 | -1 | 99*
Cc1ccc(N2C(=O)CS/C2=C(\C(Cl)=C(Cl)Cl)[N+](=O)[O-])cc1 | 5 | -22 | -3 | 8 | -2 | 98*
COc1ccc(-c2nc(CS(=O)CC(=O)NC3CCCC(C)C3C)c(C)o2)cc1OC (stereo unspecified) | -2 | 6 | 3 | 0 | 6 | 99*
C[C@@H]1CCCCO[C@H](CN(C)C(=O)CCC(F)(F)F)[C@@H](C)CN([C@H](C)CO)C(=O)c2cc(NS(C)(=O)=O)ccc2O1 | 27 | nt | 0 | -3 | nt | nt
Fc1ccc(NC(=S)N2CCCc3ccccc32)cc1 | 13 | 6 | nt | nt | 2 | 89*
